Data on 35 compounds can be found in PubChem BioAssay AID1845227 (National Center for Advancing Translational Sciences (NCATS), 2023).

The test has as its target Luciferin 4-monooxygenase (Photinus pyralis) (UniProt P08659). Briefly: Confirmatory firefly luciferase (FLuc) qHTS assay for identification of artifact compounds. The method, boiled down:
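Compounds were preincubated 15 min at room temperature with 10 uM D-luciferin and 10 uM ATP in Tris acetate pH 7.6. 10 nM Photinus pyralis luciferase was then added, and luminescence was read after 5 min.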
(In qHTS, concentration-response curves come from the screen itself.)

SMILES strings stand for the structures. Results filed as inconclusive are left out. Entries that show only a call come without a potency. Activity calls are given as the source filed them. Calls come from the whole dose curve; as a rule, active = well fitted inhibition curve with a large enough effect; inconclusive = small, poorly fitted or top-dose-only effect; inactive = no such curve, though single readings can be large or run the other way.
Potency is the fitted concentration of half-maximal effect.

Regarding `C[C@@H]1OC(OC2C(OC3CC[C@@]4(C)C5CC=C6C7CC(C)(C)CC[C@@]7(C(=O)O)CCC6(C)C5(C)CCC4[C@]3(C)CO)OCC(O)C2O)C(O)C(O)C1O` (stereo not given in full), the Potency entry is “inactive”.

As to `Clc1ccc(-c2noc3ncnc(N4CCCCC4)c23)cc1`, the Potency entry was “inactive”. The value for `COc1ccc(C2N(Cc3ccccc3)C(=O)c3ccccc3N2C)cc1COc1ccc(NC(C)=O)cc1` (stereo not given) was “inactive”; that for `COc1ccccc1NC(=O)CSC1=Nc2ccccc2C2=NC(CC(=O)NCc3ccccc3)C(=O)N12` (stereo not given) was “inactive”. To `O=C1Nc2ccccc2/C1=C\c1ccc(O)cc1` belongs “inactive”. To `CCc1ccc(S(=O)(=O)c2nnn3c2nc(N2CCOCC2)c2sccc23)cc1` belongs “inactive”; to `C=C[C@](C)(O)CCC1C(=C)CC(O)C2C(C)(C)CCCC12C` (stereo not given in full), “inactive”.

Take `O=C(NCc1ccccc1)c1cnc2sc(N3CCCC3)nn2c1=O`: the Potency result is “inactive”.

Consider `Cc1ccc(C)c(NC(=O)Cn2c(=O)n(-c3ccc(CC(=O)NCC4CCCO4)cc3)c(=O)c3ccccc32)c1` (stereo not given), for which the Potency entry is “inactive”. To `CCCc1nn2cc(-c3ccc(C)c(C)c3)nc2s1` belongs 0.77 µM (active); to `O=S(=O)(c1ccc2c(c1)OCCO2)N1CCN(S(=O)(=O)c2c(F)cccc2F)CC1`, “inactive”. The value for `CC(NC(=O)CSc1nc(-c2ccccc2F)nc2cc(=O)[nH]n12)c1nc2ccccc2n1C` (stereo not given) was “inactive”; that for `Ic1ccc(Nc2nc(NCCN3CCOCC3)nc(N3CCOCC3)n2)cc1` was “inactive”. Turning to `NC(=O)c1ccc(-c2noc(-c3cccc(Cl)c3)n2)cc1`, the Potency result was “inactive”. `COc1ccc(C2Nc3ccccc3C(=O)N2CCCN(C)C)cc1COc1ccc(NC(C)=O)cc1` (stereo not given): the Potency result is “inactive”.

Regarding `CCOc1ccccc1NC(=O)N(Cc1ccc(C)o1)C1CCN(C(C)=O)CC1`, the Potency entry is “inactive”. To `CC(C)(C)C(=O)OCC(=O)[C@H]1CC[C@H]2[C@@H]3CCC4=CC(=O)CC[C@]4(C)[C@H]3CC[C@]12C` belongs “inactive”; to `Cc1ccccc1CNC(=O)C(C)N(c1ccccc1)S(C)(=O)=O` (stereo not given), “inactive”; to `COc1ccccc1CNc1ccc(-c2nc(-c3cccnc3)no2)cc1[N+](=O)[O-]`, “inactive”. The value for `CNCc1nc(-c2ccc[nH]2)c2cc(Cl)ccc2n1` was “inactive”.

Regarding `CCC(CC)c1nn2c(=O)cc(COc3ccc(NC(=O)c4ccccc4C)cc3)nc2s1`, the Potency result is “inactive”.

For the compound `c1cc(CNc2ccnc(-c3ccc4c(c3)OCO4)n2)ccn1`, the Potency entry is “inactive”.

Consider `O=C(Nc1cc(-c2ccc(Cl)cc2)no1)c1ccc(F)cc1`, for which the Potency entry was “inactive”. Regarding `Nc1nc2nc(-c3ccc(Cl)cc3)cc(C(F)(F)F)n2n1`, the Potency entry is “inactive”.

For the compound `COc1ccc(CNC(=O)c2ccc(NC(=O)N3CCCCc4ccccc43)cc2)cc1`, the Potency entry is “inactive”.

Take `CC(C)(C)OC(=O)N1CCC[C@H]1C(=O)N1CCC(C(=O)N[C@H](Cc2ccccc2)C(=O)NCc2ccc(F)cc2)CC1`: the Potency entry was “inactive”.

Regarding `CCc1ccc(NC(=O)CN2C(=O)C3(SCC(=O)N3c3ccc(F)c(F)c3)c3ccccc32)cc1` (stereo not given), the Potency entry was “inactive”. To `O=C(Nc1ccc(F)cc1F)c1ccc(-n2cnnc2)cc1` belongs “inactive”; to `CC(C)Nc1ccc(-c2nc(-c3ccccn3)no2)cc1[N+](=O)[O-]`, 3.44 µM (active).

Consider `Cc1cccc(CSc2nc3cc(C(=O)NC4CCCC4)ccc3c(=O)n2Cc2ccccc2)c1`, for which the Potency entry was “inactive”. To `COc1ccc(NC(=O)c2cc(-c3ccccc3O)no2)cc1` belongs “inactive”; to `Cc1c(Cl)cccc1NC(=O)c1cccc(NC(=O)N2CCSc3ncccc32)c1`, “inactive”. With `COc1cccc(NCc2ccc(O)c3ncccc23)n1`, the Potency entry was “inactive”. The value for `O=c1cc(-c2ccc(O)cc2)oc2cc(O[C@H]3OC(CO)C(O)C(O)C3O)cc(O)c12` (stereo not given in full) was “inactive”. The value for `COc1ccc(NC(=O)C2CCCN(S(=O)(=O)c3cccc4nonc34)C2)cc1Cl` (stereo not given) was “inactive”.
